Several values for one entry are separate records, joined by “and”; a condition that tells them apart may be missing. Equal values may be shown once. Records with an inconclusive call do not appear. Some compounds were tested as several samples or in several runs, with calls that do not always agree. Activity calls are given as the source filed them. Calls come from the whole dose curve; as a rule, active = well fitted inhibition curve with a large enough effect; inconclusive = small, poorly fitted or top-dose-only effect; inactive = flat fitted curve, though single readings scatter.
Columns and labels:
Assay in all cases: qHTS profiling for inhibitors of Plasmodium falciparum proliferation (AID 504749); note: nearly all actives have a fitted effect of over 60% in size
Details in all cases: P. falciparum in erythrocytes, SYBR Green DNA, 72 h; series mostly up to 28.7 µM
CP217 = tested on: CP217
Outline: (§1)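 Parasite proliferation within erythrocytes, 72 h exposure. Endpoint: SYBR Green I fluorescence after overnight lysis at room temperature. Controls: 0.29 uM artemisinin, DMSO.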

CP237 = tested on: CP237
Outline: as §1

CP238 = tested on: CP238
Outline: as §1

CP247 = tested on: CP247
Outline: as §1

CP250 = tested on: CP250
Outline: as §1

CP252 = tested on: CP252
Outline: as §1

CP256 = tested on: CP256
Outline: as §1

CP260 = tested on: CP260
Outline: as §1

CP262 = tested on: CP262
Outline: as §1

CP265 = tested on: CP265
Outline: as §1

Measured: Potency
Potency is the fitted concentration of half-maximal effect.

O[C@H]1[C@H]2[C@H](O)CCCN2C[C@H]1O
inactive: all assays above

CCCCCl
inactive: all assays above

ClC=C(Cl)Cl
inactive: all assays above

O=[N+]([O-])C(Br)(CO)CO
inactive: all assays above

COCC(C)N(C(=O)CCl)c1c(C)csc1C (stereo not given)
inactive: all assays above

O=C1CN(O)C(c2ccccc2)=c2cc(Cl)ccc2=N1
inactive: all assays above

CNC1(c2ccccc2Cl)CCCCC1=O (stereo not given)
active: CP237 8.91 µM and 7.94 µM
inactive: all other assays above

FC(F)OC(F)(F)C(F)Cl (stereo not given)
inactive: all assays above

C=CCN(C1=NCCN1)c1c(Cl)cccc1Cl
inactive: all assays above

CCCCCCCCOC(=O)c1ccccc1C(=O)OCCCCCCCC
inactive: all assays above

c1cc2c(c(NC3=NCCN3)c1)CCCC2
inactive: all assays above

CC(Cc1ccccc1)NC=O (stereo not given)
inactive: all assays above

CC(N)Cc1ccc(O)cc1 (stereo not given)
inactive: all assays above

CNC(=O)OCC[N+](C)(C)C
inactive: all assays above

O=C(NC(=O)c1c(F)cccc1F)Nc1ccc(Cl)c(Oc2ncc(C(F)(F)F)cc2Cl)c1
inactive: all assays above

CC(C)(C)c1cc(O)ccc1O
active: CP217 8.91 µM | CP237 6.31 µM | CP238 10 µM | CP247 4.47 µM | CP250 7.94 µM | CP256 11.2 µM | CP260 6.31 µM | CP265 11.2 µM and 12.6 µM
12 µM (active) and inactive: CP262
8.91 µM (active) and inactive: CP252

O=[N+]([O-])c1ccccc1
inactive: all assays above

CC[N+](C)(CC)CCOC(=O)C(O)(c1ccccc1)c1ccccc1
inactive: all assays above

CCN(CC)C(=O)/C(Cl)=C(\C)OP(=O)(OC)OC
inactive: all assays above

S=C=S
inactive: all assays above

C[N+]1(C)C2CCC1CC(OC(=O)c1c[nH]c3ccccc13)C2 (stereo not given)
inactive: all assays above

CCON=O
inactive: all assays above

c1ccc2sc(SNC3CCCCC3)nc2c1
inactive: all assays above

Source: PubChem BioAssay (NCATS)
